High-throughput results from PubChem BioAssay.
This is a sample that favours compounds with a hit; in the whole collection about 4.7% have one here.
D1 potentiator: Potentiators of Human D1 Dopamine Receptor: qHTS. D(1A) dopamine receptor (Homo sapiens), P21728. HEK293 TREx D1 cells, calcium flux, dopamine EC20 potentiation. potentiation, % at 10 µM. actives 0.036% (n = 360,000). AID 504651, 2011; in the data active = potentiation above about 30%; also: 0% is about no effect
TRHR ag: qHTS for Small Molecule Agonists and Allosteric Enhancers of Human TRH Receptor: Primary Screen for Agonists. Thyrotropin-releasing hormone receptor (Homo sapiens), P34981. TRHR cells, calcium flux fluo-8, FDSS agonist mode. actives 0.18% (n = 360,000). AID 493084, 2011. activation, % at 2 µM; also: 0% is about no effect
Target sequence (P34981 whole entry, looked up): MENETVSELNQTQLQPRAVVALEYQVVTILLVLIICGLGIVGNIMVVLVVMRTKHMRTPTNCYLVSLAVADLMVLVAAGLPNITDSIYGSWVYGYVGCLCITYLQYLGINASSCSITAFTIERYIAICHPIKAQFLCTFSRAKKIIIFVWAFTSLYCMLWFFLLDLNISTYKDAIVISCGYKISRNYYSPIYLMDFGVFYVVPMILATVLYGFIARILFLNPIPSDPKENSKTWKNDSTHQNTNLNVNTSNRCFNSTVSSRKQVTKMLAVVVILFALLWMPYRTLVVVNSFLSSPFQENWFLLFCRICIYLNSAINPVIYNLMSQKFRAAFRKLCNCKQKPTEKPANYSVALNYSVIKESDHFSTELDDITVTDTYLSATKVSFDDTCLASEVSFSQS
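TRHR-expressing cells, plated overnight in medium with 10% serum, were loaded with fluo-8 calcium dye at room temperature. After a 10 s baseline, library compound was pin-added and calcium release was recorded kinetically (ex 480/em 530) as agonist response.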
TRHR enhancer: qHTS for Small Molecule Agonists and Allosteric Enhancers of Human TRH Receptor: Primary Screen for Enhancers. Thyrotropin-releasing hormone receptor (Homo sapiens), P34981. TRHR cells, fluo-8 calcium fluorescence, EC20 TRH enhancement. enhancement, % at 2 µM. actives 0.66% (n = 360,000). AID 493056, 2011; in the data active = enhancement above about 30%; also: 0% is about no effect
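TRHR-expressing cells loaded with fluo-8 calcium dye were read kinetically (ex 480/em 530) during compound addition, then stimulated with an EC20 of TRH (10 nM final). Enhancement of the Gq-mediated intracellular calcium response was scored.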
D1 ag: Allosteric Agonists of the Human D1 Dopamine Receptor: qHTS; actives 1% (n = 360,000); HEK293 T-REx D1 cells, calcium flux, agonist mode; D(1A) dopamine receptor (Homo sapiens), P21728; AID 504660, 2011; activation, % at 2 µM; also: 0% is about no effect
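Inducible HEK293 T-REx D1 cells, force-coupled to calcium signalling, were plated at 4000 cells/well with tetracycline and held overnight at 30 C. After no-wash calcium dye loading, compound-evoked calcium rise over 180 s flagged agonists.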
D1 antagonist: Antagonist of Human D 1 Dopamine Receptor: qHTS; HEK293 TREx D1 cells, calcium flux, dopamine EC80; active compounds read low; activity change, negative = inhibition, % at 10 µM; actives 3.2% (n = 360,000); in the data active = activity change below about -30%; also: % is scaled to controls: 0 for no effect and ±100 for the full control effect
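Kinetic fluorescence of a calcium dye serves as the read-out. D1-expressing Hek293 Trex cells, induced overnight at 30 C, are exposed to compound for 180 s before an EC80 dopamine addition, then read 180 s further.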
Numbers without * were called inactive; . = no result shown. Rule as the data show it, unless noted: active = activation above about 30%; inactive = the rest.

SMILES	D1 potentiator	TRHR ag	TRHR enhancer	D1 ag	D1 antagonist
O=C(Nc1ccc(N2CCOCC2)c(Cl)c1)c1ccc2c(c1)OCCO2	-1	-1	11	10	-8
CCN1CCN(C(=O)c2cc(=O)c3cc(C)ccc3o2)CC1	-3	1	6	2	-3
Cc1nn(C2CCS(=O)(=O)C2)c(Cl)c1/C=C/C(=O)OCC(=O)c1cc(C)n(-c2ccc(F)cc2)c1C (stereo unspecified)	-6	0	-1	9	-31*
O=C(c1ccccc1-c1nc(-c2ccc(Cl)cc2)no1)N1CCCC1	-1	0	-4	2	-35*
COC(=O)c1cccc(NC(=O)CC2C(=O)NCCN2C(=O)Nc2cc(C)cc(C)c2)c1 (stereo unspecified)	0	1	3	11	9
Fc1ccccc1NC(=S)N(CCN1CCCCCC1)Cc1cccs1	-11	0	1	5	-32*
CNc1snc(C)c1C(=O)OC(C)C(=O)Nc1ccc(F)cc1 (stereo unspecified)	0	-1	-3	12	-21
CCN(Cc1ccccc1)S(=O)(=O)c1ccc(F)c(C(=O)Nc2cc(C(F)(F)F)ccc2Cl)c1	-2	2	-4	19	-30*
CCCCC(=O)Nc1ccc(C(=O)NCCN2CCOCC2)cc1	-4	0	0	-1	-58*
CCc1ccc(OC)c(S(=O)(=O)NCc2cccs2)c1	-1	-1	-5	0	12
COc1cc(O)c(C(CCN2CCN(c3ccccc3)CC2)c2cc(OC)c(OC)c(OC)c2)c(OC)c1 (stereo unspecified)	-12	0	11	4	-87*
Cc1ccc(-c2cc(C(=O)O)c3ccccc3n2)s1	-6	1	2	1	-46*
COc1ccc(C(=O)NC2CCCc3c2cnn3-c2cccc(C)c2C)o1 (stereo unspecified)	-4	-1	3	3	-19
CCCCc1nc2cc(C(=O)N3CCCCC3COC)ccc2o1 (stereo unspecified)	-7	0	2	1	-31*
COc1ccc(CNC(=O)[C@@H](NC(=O)C2CCN(C(=O)[C@@H](N)Cc3ccccc3)CC2)C(C)C)cc1	7	0	1	8	3
COc1ccc(C2=NNC(c3cccnc3)=Nc3ccccc32)cc1	-4	-1	-16	1	18
CC(NC(=O)CCCN1C(=O)c2ccccc2C1=O)c1ccc2c(c1)CCCC2 (stereo unspecified)	9	0	2	3	-40*
O=[N+]([O-])c1ccc(Nc2ccc3ccccc3c2)nc1	-10	1	-4	3	-34*
O=C(NCCSc1ccc(Cl)cc1)c1ccc(CN2CCOCC2)cc1	-3	2	-3	11	-18
O=C(NC1CCN(Cc2ccc3ccccc3c2)CC1)c1ccccc1	-7	1	-6	16	2
Cc1ccc(C)c(NC(=O)CSc2nncn2C)c1	-5	0	-2	-3	-33*
CCN(CC)c1ccc2cc(-c3nc(-c4ccccc4)no3)c(=O)oc2c1	9	55*	4	317*	-34*
CCOc1nc(C)cc(C)c1S(=O)(=O)c1cccc(Cl)c1	-4	0	22	30*	-49*
CCCC(=O)OCCNc1cc(Sc2nc3ccccc3[nH]2)c2nonc2c1[N+](=O)[O-]	-10	0	-3	0	-49*
CCN(CC)S(=O)(=O)c1ccc(C(=O)OCCN2C(=O)c3cccc4c(N5CCOCC5)ccc(c34)C2=O)cc1	-7	5	3	15	-23
SMILES	D1 potentiator	TRHR ag	TRHR enhancer	D1 ag	D1 antagonist
Cc1c(C(=O)N/N=C/c2cccnc2)sc(N)c1C#N	-9	1	21	3	6
CC1(c2ccc(OC(F)F)cc2)NC(=O)N(CC(=O)Nc2ccc3[nH]c(=O)[nH]c3c2)C1=O (stereo unspecified)	-3	0	-1	2	5
O=C/C=C/c1c(-c2ccccc2)cc2oc3ccccc3cc1-2	10	-1	5	3	2
Cc1cc(NC(=O)c2ccccc2)n(C(C)(C)C)n1	-3	-1	11	0	-33*
Cc1ccc(NC(=O)NNC(=O)COc2ccc3ccccc3c2)cc1	-5	0	-2	0	2
COc1cccc(NC(=O)CSC2=Nc3ccccc3C3=NC(CCC(=O)NCCc4ccccc4)C(=O)N23)c1 (stereo unspecified)	-1	0	-4	1	13
COc1ccc(NC(=O)CC2CCCC2)cc1OC	-5	1	3	3	-46*
CCCOP(=O)(OCCC)C(Nc1ccc(C(C)C)cc1)c1ccc([N+](=O)[O-])cc1 (stereo unspecified)	-8	2	1	7	-33*
Cc1c(C(=O)N2CCC(C)CC2)c(S(=O)(=O)N(Cc2ccccc2)C(C)(C)C)c(C)n1C	0	0	-7	8	2
O=[N+]([O-])c1ccc(N=Nc2c(Cl)cc(O)cc2Cl)cc1	-13	7	-5	21	-46*
O=C(CC(c1ccccc1)c1ccccc1)Nc1nn[nH]n1	-2	1	-3	4	-31*
O=C(CN1C2=NCCCN2c2ccccc21)c1cccc(Br)c1	-8	-1	11	38*	1
COc1ccc(Nc2c(C)cccc2C)cc1	-17	0	-3	3	-38*
CC(=O)Nc1ccc(S(=O)(=O)N2CCN(CCc3ccccc3)CC2)cc1	-6	0	-3	4	-33*
O=C(CNC(=O)c1ccncc1)OC(C(=O)Nc1cc(C(F)(F)F)ccc1Cl)c1ccccc1 (stereo unspecified)	5	1	3	1	21
CC1CCN(C(=O)Cn2cnc3c(cnn3C(C)(C)C)c2=O)CC1	-4	0	30*	2	-6
CN(C)c1ccc(CN(CC2CCCO2)C(=O)COc2ccc(Cl)cc2)cc1 (stereo unspecified)	-2	-2	-4	3	-12
CCOC(=O)C1CCN(C(=O)CN2C(=O)c3ccccc3S2(=O)=O)CC1	-2	0	0	4	1
COc1ccc(OC)c(C(=O)CN2C(=O)N(c3ccc(C)cc3)S(=O)(=O)c3ccccc32)c1	-1	1	-1	7	4
CCN1CCN(c2ccc(NC(=O)COc3ccccc3Cl)cc2)CC1	-16	2	-3	9	-42*
COc1cc(/C=C2/SC(=S)N(CC3CCCO3)C2=O)ccc1O (stereo unspecified)	2	64*	8	87*	-1
Cc1ccc(NC(=O)Cn2c(=O)n(CCCCCC(=O)NCc3ccc(F)cc3)c(=O)c3sccc32)cc1C	0	1	-13	5	0
CC(Sc1nc(N)cc(=O)[nH]1)C(=O)Nc1nc2c(s1)CCCC2 (stereo unspecified)	-7	0	-10	3	-41*
Nc1c(C(=O)c2ccccc2)sc2nsc(SCCN3CCOCC3)c12	4	89*	11	194*	-42*
Cc1cccc(NC(=O)c2cc(S(=O)(=O)N3CCc4ccccc43)cn2C)c1	-2	0	1	8	5
